40 compounds from PubChem BioAssay (Tox21) can be followed below.

Each structure is given as a SMILES string. Inconclusive results are not listed. Unmarked numbers belong to inactive results. Active and inactive are the calls of the source. Calls come from the whole dose curve; as a rule, active = well fitted activation curve with a large enough effect in the signal ratio in the repeat runs (not every such curve was filed as active); inconclusive = weak or mixed curves, or effect the other way; inactive = no such curve, though single readings can be large or run the other way; the % refers to the signal ratio.
% is set by controls: 0 for no effect and ±100 for the full control effect.

For the assay, the target named is Peroxisome proliferator-activated receptor gamma (Homo sapiens) (UniProt P37231). Kind of assay: qHTS assay to identify small molecule agonists of the peroxisome proliferator-activated receptor gamma (PPARg) signaling pathway (AID 743094). As to conditions: HEK293H PPARg-UAS-bla, beta-lactamase FRET ratio, 17 h; series mostly up to 57 µM; activation: at the top concentration. The source says: U.S. Tox21 Program National Center for Advancing Translational Sciences [NCATS] NIH Chemical Genomics Center [NCGC] U.S. Environmental Protection Agency [EPA] National Institutes of Environmental Health Sciences [NIEHS] National Toxicology Program [NTP] U.S. Food and Drug Administration [FDA] Tox21 Assay Overview: The peroxisome proliferator-activated receptors (PPARs) are lipid-activated transcription factors of the nuclear receptor superfamily with three distinct subtypes namely PPAR alpha, PPAR delta (also called PPAR beta) and PPAR gamma (PPARg). All these subtypes heterodimerize with Retinoid X receptor (RXR) and these heterodimers regulate transcription of various genes. PPAR-gamma receptor (glitazone receptor) is involved in the regulation of glucose and lipid metabolism. To identify the compounds that activate PPAR-gamma signaling, GeneBLAzer PPAR gamma UAS-bla HEK293H cell line (Invitrogen, Carlsbad, CA, USA) containing a beta-lactamase reporter gene under control of the control of an upstream activator sequence (UAS) stably integrated into HEK293H cells was used to screen Tox21 compound library.
Peroxisome proliferator-activated receptor gamma (Homo sapiens), sequence (P37231 whole entry, looked up): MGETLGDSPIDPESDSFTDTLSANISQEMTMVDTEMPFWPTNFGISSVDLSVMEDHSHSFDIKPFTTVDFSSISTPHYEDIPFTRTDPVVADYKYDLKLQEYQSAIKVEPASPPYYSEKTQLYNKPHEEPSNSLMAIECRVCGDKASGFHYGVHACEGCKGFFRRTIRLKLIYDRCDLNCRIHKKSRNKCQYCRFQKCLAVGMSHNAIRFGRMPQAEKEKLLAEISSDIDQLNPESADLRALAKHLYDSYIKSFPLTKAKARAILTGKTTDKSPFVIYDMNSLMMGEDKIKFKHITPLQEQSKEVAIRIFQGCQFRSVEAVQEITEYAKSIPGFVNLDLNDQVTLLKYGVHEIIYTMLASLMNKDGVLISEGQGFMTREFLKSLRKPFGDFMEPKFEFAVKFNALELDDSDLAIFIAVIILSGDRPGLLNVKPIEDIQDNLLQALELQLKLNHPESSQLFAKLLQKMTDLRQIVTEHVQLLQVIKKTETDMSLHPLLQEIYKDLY
Tox21 Assay Protocol Summary: PPARg-bla cells were dispensed at 3000 cells/6uL/well in 1536-well black wall/clear bottom plates using a Multidrop Combi (Thermo Fisher Scientific, Waltham, MA) dispenser. After the assay plates were incubated at 37C and 5% CO2 for 5 h, 23 nL of compounds dissolved in DMSO, positive controls or DMSO only was transferred to the assay plate by a Pintool station (Kalypsys, San Diego, CA). The assay plates were incubated at 37C for 17 h. After 1 uL of LiveBLAzerTM B/G FRET substrate was added using a Bioraptr Flying Reagent Dispenser (FRD) workstation (Beckman Coulter, Indianapolis, IN, USA), the plates were incubated at room temperature for 1 h, and fluorescence intensity was measured by an Envision plate reader (PerkinElmer, Shelton, CT).
(In general: In qHTS, concentration-response curves come from the screen itself.)
Consider `CC1=CC(=O)[C@H]2C[C@@H]1C2(C)C`, for which the “activation” value is 1.8%.

Take `Cc1ncc([C@@H](CCCCCCc2ccc3c(n2)NCCC3)CC(=O)O)cn1`: the “activation” value was 0.267%. For `C[C@H]1C[C@H]2[C@@H]3CCC4=CC(=O)C=C[C@]4(C)[C@H]3C(=O)C[C@]2(C)[C@@]1(O)C(=O)CO`, the “activation” value is -7.25%. Consider `CC(C)(C)c1ccc(-c2ccc(C(C)(C)C)cc2)cc1`, for which the “activation” value is 4.85%. In the case of `C=CCCCCCCCCC(=O)OCC`, the “activation” value was 0.415%. For the compound `COc1cc2c(cc1OC)-c1cc3ccc(OC)c(OC)c3c[n+]1CC2`, the “activation” value was -8.64% [at 78.9 µM]. Still for that read-out and setting: to `Clc1cc(Cl)cc(Cl)c1` belongs -3.03%; to `CC(C)COC(=O)c1ccc(N)cc1`, -2.28%. Consider `O=C(c1ccccc1)C1(O)CCCCC1`, for which the “activation” value was 1.5%. Still for that read-out and setting: under `CC(C)=CCC/C(C)=C/C#N` stands 0.866% [at 78.9 µM]; under `CN(C)C(=O)Oc1ccc[n+](C)c1`, 1.55%. As to `COc1ccnc(CS(=O)c2nc3cc(OC(F)F)ccc3[nH]2)c1OC` (stereo not given), the “activation” value was 6.28%. On to `CN(C)CCCN(C)CCCN(C)C`, for which the “activation” value was -0.124%. Take `O=S(=O)(O)c1cc(O)c(O)c(S(=O)(=O)O)c1`: the “activation” value is -4.28%. As to `COc1c(N2CCNC(C)C2)c(F)cc2c(=O)c(C(=O)O)cn(C3CC3)c12` (stereo not given), the “activation” value was 2.52%.

Regarding `CC12CCC(C(=O)C1=O)C2(C)C` (stereo not given), the “activation” value was -0.605% [at 78.9 µM].

On to `CC1(C)OC[C@@H](COC(=O)CCc2ccc(OC[C@@H](O)CNCCNC(=O)N3CCOCC3)cc2)O1`, for which the Potency entry is “inactive”. With `CCCc1ncc(C[n+]2ccccc2C)c(N)n1`, the “activation” value was -0.0016% [at 26.2 µM]. As to `Cc1ccc(C(=O)Nc2ccc(S(=O)(=O)O)c3cc(S(=O)(=O)O)cc(S(=O)(=O)O)c23)cc1NC(=O)c1cccc(NC(=O)Nc2cccc(C(=O)Nc3cc(C(=O)Nc4ccc(S(=O)(=O)O)c5cc(S(=O)(=O)O)cc(S(=O)(=O)O)c45)ccc3C)c2)c1`, the “activation” value was -0.602%. With `CCC(C)(CCCC(C)C)OC(C)=O` (stereo not given), the “activation” value is 1.07%. With `CN1C(C)(C)CC(O)CC1(C)C`, the “activation” value is -0.614%. Take `CCN[C@@H]1C[C@H](N)[C@@H](OC2OC(CN)=CCC2N)[C@H](O)[C@H]1O[C@H]1OC[C@](C)(O)[C@H](NC)[C@H]1O` (stereo not given in full): the “activation” value is 0.455%. On to `CC1=C(C/C=C(\C)CCC[C@H](C)CCC[C@H](C)CCCC(C)C)C(=O)c2ccccc2C1=O`, for which the “activation” value is -1.7%. Same read-out and setting: to `CCCO[Si](OCCC)(OCCC)OCCC` belongs 1.37%. Still for that read-out and setting: to `CC(CO)(CO)[N+](=O)[O-]` belongs -4.26%. Same read-out and setting: under `CCN(CC#N)c1cccc(C)c1` stands -3.7%; under `CCCCOCCOC(=O)CCCCCCCCC(=O)OCCOCCCC`, -3.3%. For the compound `CC(=O)O[C@@]12CO[C@@H]1C[C@H](O)[C@@]1(C)C(=O)[C@H](O)C3=C(C)[C@@H](OC(=O)[C@H](O)[C@@H](NC(=O)OC(C)(C)C)c4ccccc4)C[C@@](O)([C@@H](OC(=O)c4ccccc4)[C@H]21)C3(C)C`, the “activation” value is -12.1%. Still for that read-out and setting: under `Cc1cc(C)c(N=Nc2c(O)c(S(=O)(=O)O)cc3cc(S(=O)(=O)O)ccc23)cc1C` stands -9.42% [at 7.08 µM]. Take `NC(=O)Cc1cccc2ccccc12`: the “activation” value is 0.221%. Consider `Cc1ccccc1N=C(N)N=C(N)N`, for which the “activation” value is -3.52%. Regarding `O=C(O)CNC(=O)c1ccccc1`, the “activation” value is 6.12%. The same measure, in the same setting: under `CCOC(=O)OC(C)OC1=C(C(=O)Nc2ccccn2)N(C)S(=O)(=O)c2ccccc21` (stereo not given) stands -0.128%; under `C1CCC2(CCCCO2)OC1`, -0.272%. Take `O=C(c1ccccc1O)c1ccccc1O`: the “activation” value was -0.581%.

On to `CC(C)(C)OC(=O)c1cccc(N)c1`, for which the “activation” value is -3.36% [at 78.9 µM].

As to `N[C@@H](CCC(=O)O)C(=O)O`, the “activation” value was 0.407%. Turning to `CCN(Cc1ccccc1)c1ccccc1`, the “activation” value is 0.971%. Turning to `NS(=O)(=O)Cc1noc2ccccc12`, the “activation” value was -0.335%. With `CC/C=C\CCOC(C)OCC` (stereo not given), the “activation” value was 2.59%.
